# Inconclusive results are not listed. A number with no mark means an inactive call. Active and inactive are the calls of the source. The call rests on the fitted dose curve; in most records, active means well fitted inhibition curve with a large enough effect; inconclusive means small, poorly fitted or top-dose-only effect; inactive means flat fitted curve, though single readings scatter.
# Assay: BET inhibitor-based combinations targeting novel dependencies in MECOM-rearranged (r) AML: AML-191 cell line (AID 2202236; further: nearly all actives have a fitted effect of over 35% in size;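 on viability (% of control): plate controls were vehicle wells for no effect and wells without cells for full effect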)
# Conditions: AML-191 viability, CellTiter-Glo luminescence, 48 h; series mostly up to 46 µM
# Description: Ecotropic viral insertion site 1 (EVI1) is located on chromosome 3q26.2 as part of the MECOM (MDS and EVI1 complex) locus. Under normal hematopoiesis, EVI1 is a regulator of hematopoietic stem cell maintenance and self-renewal and EVI1 levels decrease as the cells differentiate. In approximately 5-10% of de novo acute myeloid leukemia (AML) EVI1 is aberrantly expressed, including Chromosomal inv(3)(q21;q26.2) or t(3;3)(q21;q26.2) alterations (MECOM-r) that account for about 50% of AML with EVI1 overexpression 31. AMLs with high levels of EVI1 have a poor prognosis and an overall survival time averaging between 10-14 months. EVI1 overexpression confers resistance in leukemia cells, highlighting the need to develop new targeted therapies for EVI1 overexpressing AMLs.
# Here, we performed an unbiased chemical drug screening by evaluating the single agent activity of a collection of 2,480 oncology-focused, approved and investigational drugs (NCATS Mechanism Interrogation Plates, MIPE v5.0) against a panel of seven AML cell lines. These included four MECOM-r cell-lines (AML-191, AML-194, UCSD-AML1 and HNT-34) and three non-MECOM-r AMLs (MV4-11, OCI-AML3 and SET-2). Exploiting the mechanistic redundancy built in the library, we identified target-level sensitivities in MECOM-r AML cells and relative activity as compared to other AML subtypes.
# A collection of 2480 mechanistically annotated dugs (MIPE v5.0) was used to screen four 3q26.2 rearranged AML cell lines and three non-3q26.2 rearranged AML cell lines. This library purposely exploits redundancy by including multiple inhibitors of key onco-targets, while simultaneously encompassing mechanistic diversity, targeting more than 800 distinct mechanisms of action. Briefly, cells were seeded in 5 uL of growth media using a Multidrop Combi dispenser into 1536 well white polystyrene tissue culture treated plates (Corning) at a density of 500cells/well. For each cell-line, for each of the 2480 drugs in MIPE v5.0 library, an 11-point dose curve was generated via a 1536 pin-tool. Plates were incubated for 48 hr at standard incubator conditions, covered by a stainless steel gasketed lid to prevent evaporation. Cell viability was determined by luminescence based, Cell Titer Glo assay (Promega). In detail, 3 uL of Cell Titer Glo were added to each well and plates were incubated at room temperature for 15 min with a stainless-steel lid in place. Luminescence readings were taken using a Viewlux (PerkinElmer) with a 2 s exposure time per plate. Compound dose-response curves were normalized to DMSO and empty well controls on each plate. Quantitative drug activity data from dose-response curves was determined utilizing area Under the Curve (AUC) and Z-transformed AUC (Z-AUC, a mean-centering transformation applied to each individual cell-line screened).
# Potency means the concentration at half of the fitted maximal effect.
Compound,Potency,viability (% of control)
C[C@@H](Oc1ccc2[nH]nc(/C=C/c3cnn(CCO)c3)c2c1)c1c(Cl)cncc1Cl,0.833 µM (active),
Nc1ccn([C@@H]2O[C@H](CO)[C@@H](O)[C@H]2O)c(=O)n1,inactive,
C=C1/C(=C/C=C2\CCCC3(C)[C@@H]([C@H](C)/C=C/C=C/C(O)(CC)CC)CC[C@@H]23)C[C@@H](O)C[C@@H]1O (stereo not given in full),26.3 µM (active),
OC1CCC(Oc2cccc3cnc(Nc4ccc5nc[nH]c5c4)nc23)CC1 (stereo not given),0.833 µM (active),
Cc1[nH]nc2ncc(C(=O)N3CCC[C@H]3c3ccc(Cl)cc3)cc12,inactive,
CC[C@]12C=CCN3CC[C@@]4(c5cc([C@@]6(C(=O)OC)CC7C[C@@H](C(C)(F)F)CN(Cc8c6[nH]c6ccccc86)C7)c(OC)cc5N(C)[C@H]4[C@@](O)(C(=O)OC)[C@@H]1OC(C)=O)[C@@H]32 (stereo not given in full),0.372 µM (active),
CCC[C@H](Nc1nc(-c2ccc(NC(=O)NCC)c(OC)c2)ncc1C)c1cccnc1,0.105 µM (active),
CN(C(=O)c1c(O)c2ccccc2n(C)c1=O)c1ccccc1,inactive,
Cn1c(=O)c2c(ncn2CC2OCCO2)n(C)c1=O,inactive,
CCCc1cc(C)[nH]c(=O)c1CNC(=O)c1cc(-c2ccc(N3CCN(C(C)C)CC3)nc2)cc2c1cnn2C(C)C,29.5 µM (active),
Cn1c(NCCN(CCO)CCCc2ccc([N+](=O)[O-])cc2)cc(=O)n(C)c1=O,inactive,
C[C@H]1C[C@H]2[C@@H]3CCC4=CC(=O)C=C[C@]4(C)[C@H]3C(=O)C[C@]2(C)[C@@]1(O)C(=O)CO,inactive,
CC(C)(NS(=O)(=O)c1ccc2c(Cl)cnc(N=C(N)N)c2c1)C(=O)O,inactive,
COc1ccc(S(=O)(=O)N(CCO)c2ccccc2CN(C)C/C=C/c2ccc(Cl)cc2)cc1,14.8 µM (active),
O=C1NC(=O)[C@@H](c2cn3c4c(cccc24)CCC3)[C@@H]1c1c[nH]c2ccccc12,0.934 µM (active),
CCN1CCN(Cc2ccc(NC(=O)c3ccc(C)c(/C=C/c4cnc5[nH]ccc5c4OC)c3)cc2C(F)(F)F)CC1,2.95 µM (active),
Cc1oc(=O)oc1CN1CCN(c2cc3c(cc2F)c(=O)c(C(=O)O)c2n3C(C)S2)CC1 (stereo not given),inactive,
CNC(=O)[C@@H](NC(=O)[C@H](CC(C)C)[C@H](O)C(=O)NO)C(C)(C)C,20.9 µM (active),
CC(C)(S)[C@@H](N)C(=O)O,,111% [at 5.12 µM]
CCN(C)S(=O)(=O)Nc1ccc(F)c(C(=O)c2c[nH]c3ncc(-c4cnc(C5CC5)nc4)cc23)c1F,16.6 µM (active),

Compound,Potency,viability (% of control)
CN(C)C[C@@H]1CCn2cc(c3ccccc32)C2=C(C(=O)NC2=O)c2cn(c3ccccc23)CCO1,7.42 µM (active),
O=C(NC1CC1)c1cccc(-c2ccc3c(NC(=O)C4CC4)n[nH]c3c2)c1,2.95 µM (active),
CN[C@H]1CN(c2ccc3c(=O)c(C(=O)O)cn(-c4nccs4)c3n2)C[C@@H]1OC,1.35 µM (active),
CC[C@H](C)C(=O)O[C@H]1C[C@H](O)C=C2C=C[C@H](C)[C@H](CC[C@@H](O)C[C@@H](O)CC(=O)O)[C@H]21,inactive,
O=C(/C=C/c1ccc(CN(CCO)CCc2c[nH]c3ccccc23)cc1)NO,0.148 µM (active),
N=C1CCCN1Cc1[nH]c(=O)[nH]c(=O)c1Cl,inactive,
COC1CCC(N2C(=O)CNc3ncc(-c4ccc(C(C)(C)O)nc4)nc32)CC1 (stereo not given),5.9 µM (active),
O=C1CC(c2c[nH]c3ccc(F)cc23)C(=O)N1 (stereo not given),inactive,
C[C@H](NC(=O)/C(C#N)=C/c1cccc(Br)n1)c1ccccc1,4.68 µM (active),
CC(=O)OCC(=O)[C@@]12OC(C)(C)O[C@@H]1C[C@H]1[C@@H]3C[C@H](F)C4=CC(=O)C=C[C@]4(C)[C@@]3(F)[C@@H](O)C[C@@]12C,inactive,
Clc1cccc(-c2ccc(-c3nnc(CCCc4ccc5cccnc5n4)o3)cc2)c1,inactive,
Cc1cc(-c2nc3cc(F)ccc3s2)ccc1NC(=O)[C@@H](N)CCCCN,16.6 µM (active),
COC(=O)Nc1nc2ccc(S(=O)c3ccccc3)cc2[nH]1 (stereo not given),6.61 µM (active),
Cc1ccc2nc(NCCN)c3ncc(C)n3c2c1,5.9 µM (active),
C/C=C1\NC(=O)[C@H]2CSSCC/C=C\[C@H](CC(=O)N[C@H](C(C)C)C(=O)N2)OC(=O)[C@H](C(C)C)NC1=O,0.0148 µM (active),
O=c1[nH]c(=O)n([C@H]2C[C@H](O)[C@@H](CO)O2)cc1F,0.263 µM (active),
O=C(NCc1ccc(S(=O)(=O)c2cccc(C(F)(F)F)c2)cc1)c1cnc2[nH]ncc2c1,0.0148 µM (active),
CN(Cc1ccccc1)C(=O)c1ccc(S(=O)(=O)Nc2ccccc2)cc1,inactive,
Cc1c(CN2CCC(Nc3ncnc4sc(CC(F)(F)F)cc34)CC2)ccc2c1cc(C#N)n2Cc1cn[nH]c1,18.6 µM (active),
N#Cc1cccnc1N1CCN(C(=O)c2cccc(Cc3n[nH]c(=O)c4ccccc34)c2)CC1,0.118 µM (active),

# From PubChem BioAssay (NCATS)
